High-throughput results as filed in PubChem.
FLuc counter: qHTS profiling assay for firefly luciferase inhibitor/activator using purifed enzyme and Km concentrations of substrates (counterscreen for miR-21 project); Potency, µM (series often up to 57.5 µM), without a hit: at the top dose activity change, negative = inhibition, most hits filed as inhibitors; purified FLuc, Km substrates, luminescence inhibition; hit rate 6.9% among 360,000; Luciferin 4-monooxygenase (Photinus pyralis), P08659;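 also: plate controls were vehicle for no effect and reference inhibitor for full effect; nearly all actives have a fitted effect of over 55% in size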
Target sequence (P08659 whole entry, looked up): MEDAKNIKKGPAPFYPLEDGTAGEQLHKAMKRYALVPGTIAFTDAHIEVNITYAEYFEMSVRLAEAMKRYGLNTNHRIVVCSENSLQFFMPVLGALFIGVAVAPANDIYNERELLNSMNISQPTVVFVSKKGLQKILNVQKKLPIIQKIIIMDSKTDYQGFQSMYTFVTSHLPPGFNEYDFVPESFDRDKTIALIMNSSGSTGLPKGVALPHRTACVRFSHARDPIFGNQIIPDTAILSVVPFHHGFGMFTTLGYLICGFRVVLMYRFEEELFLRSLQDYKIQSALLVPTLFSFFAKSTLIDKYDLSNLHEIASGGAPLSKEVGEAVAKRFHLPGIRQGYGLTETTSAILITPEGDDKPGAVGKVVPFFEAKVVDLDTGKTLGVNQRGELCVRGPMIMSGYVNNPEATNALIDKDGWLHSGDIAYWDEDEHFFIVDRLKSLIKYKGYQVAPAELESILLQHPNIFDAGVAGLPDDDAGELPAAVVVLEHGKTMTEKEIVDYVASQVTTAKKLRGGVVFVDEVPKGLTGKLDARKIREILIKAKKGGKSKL
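Purified P. pyralis luciferase (10nM final) with 10uM D-luciferin and 10uM ATP (Km levels) in 50mM Tris acetate pH 7.5, 10mM Mg acetate, 0.01% Tween-20, 0.05% BSA; qHTS 6-point titration, ~60 µM downward; luminescence read.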
ELG1 genotoxic: qHTS screen for small molecules that induce genotoxicity in human embryonic kidney (HEK293T) cells expressing luciferase-tagged ELG1. HEK293T ELG1-luciferase reporter, luminescence, 16 h. Potency, µM (doses to about 46 µM), inactives show at the highest dose activity change, positive = activation, actives largely listed as activators. AID 504466, 2011. hit rate 1.3% among 330,000; also: % of control where 0% means no effect; nearly all actives have a fitted effect of over 60% in size
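HEK293T cells expressing luciferase-tagged ELG1 were exposed to compound or DMSO vehicle for 16 hr at 37 °C and 5% CO2. Luciferase activity was then measured with ONE-Glo after 30 min at room temperature.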
SMN2 splice up: qHTS Assay for Enhancers of SMN2 Splice Variant Expression. HEK293 SMN2-luciferase splicing reporter, luminescence, 30-36 h. Potency, µM (series often up to 46.1 µM), for the others: top-dose activity change, positive = activation, usual class: activators. hit rate 2.8% among 210,000. AID 1458, 2008; also: % of control where 0% means no effect; nearly all actives have a fitted effect of over 55% in size
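HEK293 cells carry an SMN2 minigene-luciferase reporter in which exon 7 inclusion puts luciferase in frame. Cells were seeded at 2000 cells/well, attached for 10-12 hours, then exposed to compounds for 30-36 hours at 37C before ONE-Glo luminescence.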
KinaseGlo FLuc: Counterscreen for Luciferase (Kinase-Glo TM) Inhibition. Luciferin 4-monooxygenase (Photuris pensylvanica), Q27757. Kinase-Glo luciferase, ATP luminescence, 8 min. Potency, µM (top dose mostly 38.3 µM), for inactives: at the highest dose activity change, negative = inhibition, hits mostly inhibitors. hit rate 0.28% among 200,000; also: % is scaled to controls: 0 for no effect and ±100 for the full control effect; nearly all actives have a fitted effect of over 60% in size
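Compound is pinned into ATP-containing buffer (10 uM ATP, imidazole pH 7.2, 7 mM MgCl2). Kinase-Glo luciferase reagent is then added. Light output is recorded following an 8-min room-temperature incubation.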
NPC1 prom act: qHTS Assay for NPC1 Promoter Activators; Potency, µM (titrated, usually from 9.22 µM), without a hit: at the highest dose activation, actives largely listed as activators; hit rate 2.4% among 320,000; Huh7 NPC1 promoter luciferase reporter, 24 h; also: % of control where 0% means no effect; nearly all actives have a fitted effect of over 60% in size
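Luminescence from an NPC1 promoter-driven luciferase reporter in stably transfected Huh7 cells was measured after 24 h compound treatment at 37 °C, followed by 10 min ambient incubation with luciferase detection reagent.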
Rab9 promoter act: qHTS Assay for Rab9 Promoter Activators; Huh7 Rab9 promoter-luciferase reporter, luminescence, 24 h; Potency, µM (doses to about 9.22 µM), without a hit: top-dose activation, negative = inhibition, most hits filed as activators; hit rate 2.8% among 320,000; AID 485297, 2010; also: % of control where 0% means no effect; nearly all actives have a fitted effect of over 60% in size
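Huh7 cells stably carrying a Rab9 promoter-luciferase reporter, 1500 cells per well in OP-MEM I with 10% FBS, treated with compound 24 hours at 37C. Luciferase activity read by luminescence after 10 minutes with Amplite reagent.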
Numbers without * were called inactive; ? = inconclusive; . = no result shown; [ ] = dose if it differs, or a comment. Shown are actives, neighbours in structure and some others; about 7.3% of the full set was active somewhere. Calls follow the shape of the dose curve; as a rule, active = well fitted curve in the direction sought with a large enough effect; inconclusive = small, poorly fitted or top-dose-only effect, or another doubt; inactive = no such curve, though single readings can be large; an effect the other way counts as inactive or inconclusive. Potency is read from the fitted curve at half-maximal effect.

SMILES	FLuc counter	ELG1 genotoxic	SMN2 splice up	KinaseGlo FLuc	NPC1 prom act	Rab9 promoter act
c1ccc(-c2onc3cc4c(cc23)OCCO4)cc1	-10.4%[2.3 µM]	?	35.5µM*	-10.5%	?	3.16µM*
Cc1cc(C(=O)CSc2nnc(-c3ccc4c(c3)OCO4)o2)c(C)n1-c1ccc(F)cc1	-11.1%	1.7%	-64.7%	2.8%	-1.1%	-6.1%
O=C(CCc1ccccc1)Nc1ccc2c(c1)OCCO2	6.01µM*	?	12.6µM*	-0.7%	3.16µM*	1.78µM*
CN(CCC(=O)Nc1ccc2c(c1)OCO2)Cc1ccccc1	-7.3%	-1.2%	-9.8%	1.0%	4.8%	8.6%
CCc1ccccc1NC(=O)c1cc2sccc2n1C	?	2.8%	9.6%	1.5%	1.4%	?
CCc1ccc(-c2cc(N)n(-c3ccccc3)n2)cc1	1.69µM*	2.59µM*	5.01µM*	-13.8%	0.562µM*	1.26µM*
CC(=O)c1ccc(N=Nc2ccc(C)cc2)cc1	0.953µM*	0.461µM*	1.26µM*	-8.7%	0.316µM*	0.316µM*
COc1ccc(/C=C2/SC(=O)NC2=O)cc1	4.26µM*	?	.	0.9%	?	3.16µM*
COc1ccc(C(=O)N/N=C2\CCc3ccccc32)cc1OC	-10.8%	13.9%	?	-2.4%	3.8%	-32.4%
CCOC(=O)Cc1csc(NC(=O)c2csc3c2CCCC3)n1	4.78µM*	-4.7%	-35.5%	-4.0%	-2.0%	-6.1%
Cc1oc(-c2ccc3c(c2)OCCO3)cc1C(=O)NCC(=O)O	-3.3%	-7.0%	.	-1.7%	-4.9%	-6.0%
Cc1nc2ccc(NC(=O)c3cccs3)cc2s1	16.9µM*	?	.	.	3.55µM*	2.51µM*
CC(=O)c1cnc(-c2cccc(Cl)c2)s1	-17.8%	?	?	-1.3%	?	?
CCn1c(/C=N/Nc2ccc(C(=O)O)cc2)nc2ccccc21	10.7µM*	0.8%	3.4%	1.8%	14.6%	-1.1%
CN(Cc1cccs1)C(=O)CCCc1c[nH]c2ccccc12	26.9µM*	?	?	-1.8%	23.2%	3.16µM*
CN(C)c1ccc(N=C/C=C2/N(C)c3ccccc3C2(C)C)cc1	15.1µM*	3.5%	-6.1%	-2.8%	12.3%	19.9%
COCCN(CCOC)C(=O)c1cc2c(=O)n3ccccc3nc2n1C	-8.2%	.	.	.	.	.
NC(=O)c1c(NC(=O)c2ccncc2)sc2c1CCCC2	10.7µM*	5.0%	-79.8%	-1.7%	?	?
C=Cc1ccc(CSc2nc(-c3ccc(C)cc3)nc3c2Cc2c(CO)cnc(C)c2O3)cc1	3.3%	.	.	.	.	.
Cc1cccc(/C(N)=N/OC(=O)CCC2CCCCC2)c1	6.01µM*	?	20.8%	-9.4%	14.1%	10.2%
Cc1ccc(Cn2c(CO)cnc2SCc2cccc(F)c2)cc1	-18.2%	.	.	.	.	.
CC(=O)N(C)c1ccc(NC(=O)Nc2ccc(C)cc2)cc1	23.9µM*	?	?	1.3%	29.3%	?
CCc1ccc(S(=O)(=O)Nc2ccc(-c3ccc4nnc(C)n4n3)cc2)s1	17.5%	23.1µM*	.	.	-4.4%	-3.3%
CCOC(=O)Cc1c(C)nc2c(-c3ccc(Cl)cc3)cnn2c1C	26.9µM*	4.8%	-5.9%	1.5%	1.4%	-0.9%
CNC(=O)c1cc2c(cn1)[nH]c1ccccc12	.	.	-12.2%	-5.4%	?	?
SMILES	FLuc counter	ELG1 genotoxic	SMN2 splice up	KinaseGlo FLuc	NPC1 prom act	Rab9 promoter act
COc1ccc(S(=O)(=O)N2CCN(Cc3ccc4c(c3)OCO4)CC2)cc1OC	-7.4%	.	-9.4%	.	.	.
Nc1c(C(=O)NCc2ccc3c(c2)OCO3)nnn1Cc1ccc(Br)cc1	1.9%	3.1%	.	.	-0.8%	5.9%
Cc1ccc2nc(Nc3nc(=O)c4ccccc4n3C)nc(C)c2c1	2.13µM*	-3.7%	5.4%	-2.4%	9.6%	11.1%
O=C(CSc1nc(=O)n(CCN2CCOCC2)c2c1CCC2)Nc1ccc(Cl)c(Cl)c1	-12.9%	.	.	.	.	.
CC(C)(C)c1ccc(C(=O)Nc2ccc(F)cc2)s1	1.2µM*	2.91µM*	.	.	0.708µM*	0.631µM*
COc1ccccc1C(=O)N/N=C/C(C)=C/c1ccccc1	9.53µM*	14.4%	.	.	?	14.7%
COc1cc(C(=O)Nc2ccc(C)c(S(=O)(=O)N(C)C)c2)ccc1OCC(=O)N1CCOCC1	3.01µM*	3.0%	.	.	12.8%	28.6%
CCC1CCCCN1Cc1cn2c(-c3ccc(Br)cc3)nnc2s1 (centres undefined)	5.5%	.	.	.	.	.
O=C(NC1CC(=O)N(c2ccc(Cl)cc2)C1)c1ccc(S(=O)(=O)N2CCCC2)cc1 (centres undefined)	8.6%	.	.	.	.	.
CCn1cc(CNC(=O)c2cc(-c3ccc(C)cc3)nc3ccc(Br)cc23)c(C)n1	?	.	-0.7%	.	.	.
C=C(C(=O)O)[C@@H]1CC[C@@]2(C)CCC[C@](C)(O)[C@@H]2C1	.	.	?	-0.1%	.	.
O=C(Nc1cccc2nsnc12)c1cccnc1	4.4%	0.1%	-37.5%	1.0%	-0.2%	1.3%
Cc1csc(=O)n1CC(=O)OCc1cccc2ccccc12	15.1µM*	?	-0.9%	1.0%	18.1%	25.0%
Cc1ccc(-n2sc3ccccc3c2=O)cc1S(=O)(=O)N1CCCCC1	19µM*	-7.8%	-16.9%	0.1%	0.7%	8.0%
NC(N)=NC(N)=Nc1c(F)c(F)c(F)c(F)c1F	.	.	-21.6%[9.22 µM]	2.9%[7.66 µM]	.	.
COc1ccccc1C(=O)Nc1nc(-c2ccc3c(c2)OCCO3)cs1	?	-2.8%	-39.8%	3.4%	-7.2%	4.5%
Cc1ccc(C)c(N(C)C(=O)CCNC(=O)Cn2cnc3ccccc3c2=O)c1	1.4%	.	-18.4%	.	.	.
O=C(Nc1ccccc1Br)c1ccc(N2CCCC2=O)cc1	15.1µM*	?	.	.	?	2.51µM*
COc1cc(OC)cc(C(=O)Nc2nnc(NC(=S)Nc3ccccc3)s2)c1	-0.8%	-5.4%	12.1%	1.8%	-2.0%	-2.3%
O=C(NCc1cccnc1)c1nn(-c2ccc(F)cc2)nc1CO	-8.2%	.	-36.7%	.	.	.
COc1cccc(NC(=O)CNC(=O)c2ccc(OC)c(OC)c2)c1	-1.3%	-0.3%	1.2%	-3.1%	9.3%	-3.9%
COc1ccccc1N1CCN(c2cc(N3CCCC3)nc(C)n2)CC1	6.6%	-5.3%	-40.4%	-2.6%	-5.9%	-4.6%
COc1ccc([C@]23Cc4ccccc4C(O2)C2=C(O3)C(=O)c3ccccc3C2=O)cc1	?	.	.	.	-0.4%[1.84 µM]	-1.9%[1.84 µM]
CC(C)CC(=O)N/C(N)=N/c1nc2ccccc2o1	8.49µM*	?	.	.	1.58µM*	1.41µM*
O=[N+]([O-])/C=C\c1ccc(N2CCCC2)c(F)c1	?	-9.1%	5.62µM*	-4.5%	15.8%	26.8%
